Screens (PubChem)
Rows were chosen to be rich in hits. Some 11% of all compounds tested hit in one or more screens of this group.
Gal4-VP16 FLuc: counter-screen for ROR gamma inhibitors: Gal4-VP16 reporter; Drosophila S2 Gal4-VP16 UAS-luciferase, luminescence, 20 h; Potency, µM (top dose mostly 53.6 µM), for the others: at the highest dose activity, negative = inhibition, usual class: inhibitors; hit rate 3.5% among 310,000; AID 2546;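 further: Gal4-VP16 expression switched on by copper sulfate through the metallothionein promoter; potency means the concentration at half of the fitted maximal effect; on the % scale 0 is the no-effect control and ±100 the full control effect; nearly all actives have a fitted effect of over 50% in size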
SW480 rereplic: DNA re-replication induction in SW480 cells | hit rate 1.8% among 340,000 | AID 624297 | Potency, µM (highest dose often 46.1 µM), for inactives: top-dose re-replication activation, hits mostly activators | SW480 DNA re-replication, Hoechst DNA content imaging, 48 h; further: potency means the concentration at half of the fitted maximal effect; % of control where 0% means no effect; nearly all actives have a fitted effect of over 55% in size
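SW480 cells exposed to compounds for 48 hr at 37 C, 5% CO2, then Hoechst-stained 40 min. Nuclear DNA content imaged by fluorescence scanning (405 nm excitation, 500-530 nm emission); re-replication scored as increased high-intensity nuclei.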
IL1B secr inh: inhibitors of inflammasome signaling (IL-1 beta secretion). THP-1 LPS/ATP IL-1B secretion, AlphaLISA, 16 h; hits give low values. activity change, % at 57.5 µM. hit rate 4.7% among 360,000. AID 743279; in the data active means activity change below about -50%; inconclusive means mostly about -30% to -49%; further: on the % scale 0 is the no-effect control and ±100 the full control effect
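THP-1 cells pretreated 1 hr with compounds (up to 57.5 uM final), then stimulated with LPS (250 ng/mL final) plus ATP (1.25 mM final); secreted IL-1B measured by AlphaLISA after 16 hr, decreased signal indicating inhibition.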
MCF10A rerep: inducers of DNA re-replication in MCF 10A breast cells; MCF 10A DNA re-replication, Hoechst nuclear intensity, 48 h; Potency, µM (top dose mostly 46.1 µM), inactives show at the top dose activity, positive = re-replication, most hits filed as activators; hit rate 2.9% among 350,000; AID 624296; further: potency means the concentration at half of the fitted maximal effect; % of control where 0% means no effect; nearly all actives have a fitted effect of over 50% in size
RORgamma inh: ROR gamma (mouse) transcription inhibition | Drosophila S2 Gal4-RORgamma UAS-luciferase reporter, 20 h | Potency, µM (series often up to 53.6 µM), for inactives: top-dose activity change, negative = inhibition, most hits filed as inhibitors | hit rate 5.4% among 310,000 | P51450; further: potency means the concentration at half of the fitted maximal effect; on the % scale 0 is the no-effect control and ±100 the full control effect; nearly all actives have a fitted effect of over 60% in size
Target sequence (P51450 whole entry, looked up, the tested form may be a part): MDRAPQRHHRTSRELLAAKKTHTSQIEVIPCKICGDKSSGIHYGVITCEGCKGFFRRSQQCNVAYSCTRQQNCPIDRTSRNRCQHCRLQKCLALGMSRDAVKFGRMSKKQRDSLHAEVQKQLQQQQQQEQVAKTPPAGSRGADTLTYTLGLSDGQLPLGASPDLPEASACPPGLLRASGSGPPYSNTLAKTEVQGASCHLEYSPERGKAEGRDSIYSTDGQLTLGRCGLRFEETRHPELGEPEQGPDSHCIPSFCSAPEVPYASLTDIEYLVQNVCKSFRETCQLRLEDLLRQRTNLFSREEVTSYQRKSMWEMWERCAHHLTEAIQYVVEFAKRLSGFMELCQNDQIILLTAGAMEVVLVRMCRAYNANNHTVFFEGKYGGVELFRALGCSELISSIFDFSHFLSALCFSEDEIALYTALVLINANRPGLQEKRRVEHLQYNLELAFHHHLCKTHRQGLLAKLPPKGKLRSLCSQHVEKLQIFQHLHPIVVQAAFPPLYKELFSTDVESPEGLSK
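Stable Schneider cell line, Gal4 DNA-binding domain fused to ROR gamma, UAS-luciferase. Cmpd 1 hr RT → CuSO4 700 uM final → 20 hr RT → luciferase reagent 10 min → luminescence.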
An asterisk follows results filed as active; i = inactive; ? = inconclusive; nt = no result given; ! = not confirmed by another sample; [ ] = another dose, or the depositor's remark. Unless noted, the call rests on the fitted dose curve; in most records, active means well fitted curve in the direction sought with a large enough effect; inconclusive means small, poorly fitted or top-dose-only effect, or another doubt; inactive means no such curve, though single readings can be large; an effect the other way counts as inactive or inconclusive.

SMILES | Gal4-VP16 FLuc | SW480 rereplic | IL1B secr inh | MCF10A rerep | RORgamma inh
CCOC(=O)NC[C@H](Cc1ccc(OCCc2nc(-c3ccccc3)oc2C)cc1)N/C(C)=C\C(=O)c1ccc(C(F)(F)F)cc1 | -4% | nt | nt | nt | 10%
O=C1/C(=C/c2ccc([N+](=O)[O-])cc2)C=C(c2ccccc2)N1c1ccccc1 | 10% | 7% | 0 | 17% | 12%
O=C(c1ccc2c(=O)n(-c3ccccc3)c(=S)[nH]c2c1)N1CCN(c2ccccc2)CC1 | nt | -5% | 24 | 2% | nt
CC1=NN(C(=O)c2csc(C)c2C)C(O)(C(F)(F)F)C1 (configuration not stated) | 4.5µM* | -4% | 0 | 2% | 5.6µM*
O=[N+]([O-])c1ccc(NC(=S)N2CCN(S(=O)(=O)c3ccccc3)CC2)cc1 | -5% | ? | i | ? | -19%
Cc1cc(C(F)(F)F)nn1CC(=O)NNC(=S)Nc1cccc(Cl)c1 | ? | -11% | 10 | 4% | 11µM*
CC(C)C[C@H]1CN([C@@H](CC(C)C)CN2CCCC2CN2C(=S)NC[C@@H]2Cc2ccccc2)C(=S)N1CC1CCCCC1 (some centres not stated) | nt | nt | -7 | nt | nt
CC(=O)c1nc2ccccc2n1CCc1ccccc1 | 3% | -22% | 58 | 1.8µM* | -3%
CCc1cccc(NC(=O)Nc2ccc3c(c2)OCO3)c1 | -11% | -5% | ? | ? | 8%
Cc1ccc(-c2cn3cccnc3n2)cc1NC(=O)c1ccc(Br)o1 | -7% | -3% | ? | -1% | -24%
CCN(CC)C(=O)C1=C(C)N(CCCOC)C(=O)C(CC(=O)NCCCCc2ccccc2)C1 (configuration not stated) | nt | nt | 7 | nt | nt
Cc1ccc(-c2cc3nc(C)cc(NCc4ccco4)n3n2)cc1 | ? | ? | 6 | 5.2µM* | ?
CCn1ccnc1CNCc1cn(-c2cc(C)ccc2C)nc1-c1ccccc1 | -21% | 2% | -13 | 0% | 14µM*
O=C(O)C(O)C(O)(Cc1ccc(O)cc1)C(=O)O (configuration not stated) | ? | nt | nt | nt | -6%
CCC(C)c1ccc(O)c(NC(=O)c2cccnc2)c1 (configuration not stated) | 1% | -7% | 20 | -13% | 0%
CCOC(=O)c1c(NC(=O)CNC2CCCCC2)sc(C)c1C | -12% | 17% | -69* | ? | 1.4µM*
CCOc1nc(NCCC2=CCCCC2)nc(N2CCOCC2)n1 | -4%[0.365 µM] | 23µM* | -20 | 21µM* | -18%
Cc1ccc(C2C=C(c3ccccc3)Nc3ncnn32)cc1 (configuration not stated) | nt | -6% | -21 | ? | nt
Cc1ccc(NC(=O)CN(C)CC(=O)Nc2cccc(F)c2)cc1S(=O)(=O)N1CCCCCC1 | 7% | -10% | -77* | ? | 4%
Cc1[nH]c2ccccc2c1SCC(=O)NNC(=O)Nc1ccc(OC(F)(F)F)cc1 | 8% | -3% | nt | 13µM* | 17%
C[C@H]1C2=C3C(CC[C@H]4C(OCc5ccc(F)cc5C(F)(F)F)OC[C@](C)([C@@H]34)N(C(=O)OC(C)(C)C)C2)C(CO)C1CO (some centres not stated) | 6% | nt | nt | nt | 1%
COc1ccccc1CNCc1cc(Br)ccc1OC | 2% | 2% | ? | ? | -14%
CNC(=S)NCCCc1ccccc1 | ? | -2% | 3 | -1% | 16µM*
CCCC(=O)N1CCC1(C)C(=O)Nc1cccc(OC(C)C)c1 (configuration not stated) | nt | nt | 6 | nt | nt
CCN(CC(=O)NCCc1ccc(Cl)cc1)Cc1nc2ccccc2c(=O)[nH]1 | ? | 3% | 1 | 13% | 2.2µM*
SMILES | Gal4-VP16 FLuc | SW480 rereplic | IL1B secr inh | MCF10A rerep | RORgamma inh
Cc1c(C(=O)NC(=S)Nc2ccc3c4c(cccc24)CC3)cccc1[N+](=O)[O-] | 5µM* | 5% | -10 | 12% | 2.2µM*
N#Cc1ccc(CN2CC3(CCN(C(=O)c4ccncc4)CC3)C2)cc1 | -1% | nt | nt | nt | -11%
S=c1[nH]cc(-c2ccccc2)n1-c1ccccc1Cl | 7.1µM* | -3% | -10 | 8% | 3.5µM*
NNC(=O)CSc1nc(-c2ccccc2)cn1-c1ccccc1 | 18% | -22% | -17 | 10% | 5.6µM*
CCCC[n+]1ccn(-c2nc3ccccc3nc2[N-]S(=O)(=O)c2ccc(Br)cc2)c1 | 7% | 18µM* | 13 | ? | 14%
O=C(/C=C/c1ccccc1)c1ccc2c3c(cccc13)CC2 | 16µM* | 9% | -99* | 18µM* | 13µM*
ClC(/C=N/n1cnnc1)=C/c1ccccc1 | 24% | ? | -94* | ? | -18%
OCC(Cc1ccccc1)Nc1c2ccccc2nc2ccccc12 (configuration not stated) | -9% | ? | -52* | ? | 2%
COc1ccc(-c2cn3cccnc3n2)cc1NC(=O)c1ccc(Br)o1 | -25% | -1% | -54* | -28% | 9%
COc1ccc(NC(=O)CCCN2C(=O)/C(=C\c3ccco3)SC2=S)cc1 | ? | ? | -71* | ? | 11µM*
CC(SC1=NCCS1)C(=O)Nc1nnc(-c2ccc(F)cc2)s1 (configuration not stated) | ? | -1% | -53* | -2% | 7.9µM*
CCOC(=O)C/C(N)=N/NC(=O)c1ccc(Cl)cc1Cl | ? | ? | 22 | -36% | 7.9µM*
O=C(/C=C/c1cccc([N+](=O)[O-])c1)c1ccc2c(c1)OCCO2 | ? | ? | 0 | ? | ?
O=C(NN1CCOCC1)c1cccc(Cl)c1 | -5% | 10% | 15 | 8% | -24%
Nc1ccc2nc(SCC(=O)Nc3ccc(N4CCOCC4)c(Cl)c3)sc2c1 | ? | -1% | -28 | ? | ?
COc1ccccc1-c1cc(C(=O)N2CCCC2)no1 | -5% | -5% | -6 | -11% | -29%
COc1ccc(NC(=O)Cn2c([N+](=O)[O-])cnc2C)c(OC)c1 | nt | nt | -4 | nt | nt
O=C(Nc1ccccn1)c1ccc(S(=O)(=O)N2CCCCC2)cc1 | nt | -1% | -2 | -1% | nt
NNC(=O)c1cc2ccccc2[nH]1 | 2% | 18µM* | 71 | 12µM* | -33%
CCCCCCCC(=O)OCCOC(=O)CCCCCCC | -2% | nt | nt | nt | -13%
S=C1NCC(c2ccccc2)S1 (configuration not stated) | nt | 2% | 5 | 6% | nt
OCC1OC(C#Cc2ccccc2)C=CC1O (configuration not stated) | -1%[10 µM] | nt | nt | nt | -2%[10 µM]
COc1ccc(C(=O)NC2CCN(CC(=O)Nc3c(C)cccc3C)CC2)cc1OC | 10% | -13% | 29 | 13% | 6%[1.91 µM]
CC(C)c1ccc(OCc2ccc(C(=O)N3CCN(c4ccccn4)CC3)cc2)cc1 | ? | 18% | -2 | 23µM* | ?
O=C(c1cc(-c2ccccc2)nc2ccccc12)N1CCOCC1 | -7% | 11% | 15 | 6% | -35%
COc1ccccc1-c1cc(Nc2ccn[nH]2)ncn1 | 30% | nt | nt | nt | -8%
COc1ccc(NC(=S)N(CCCN2CCOCC2)Cc2cn(C)c3ccccc23)cc1OC | 0% | 4% | -11 | 1% | -13%
O=C(COC(=O)c1ccc(O)cc1O)c1ccc2c(c1)OCO2 | ? | 0% | 19 | 0% | 7.1µM*
COc1cccc(CN(C)CC(=O)Nc2sc3c(c2C#N)CCC3)c1OC | 5% | -38% | -3 | -4% | 1%
